Sampled rows, rich in hits. Any-hit rate of the full collection: about 1.3%.
MazF activator: activators of E. coli MazEF toxin-antitoxin RNase, primary screen, biochemical, fluorescence, uHTS. Endoribonuclease toxin MazF (Escherichia coli (strain K12)), P0AE70. FAM/BHQ RNA-DNA oligo cleavage fluorescence, 5 h. activation, % at 20 µM. AID 504720, 2011. 0.32% of 350,000 active; in the data active = activation above about 50%
Target sequence (P0AE70 whole entry, looked up): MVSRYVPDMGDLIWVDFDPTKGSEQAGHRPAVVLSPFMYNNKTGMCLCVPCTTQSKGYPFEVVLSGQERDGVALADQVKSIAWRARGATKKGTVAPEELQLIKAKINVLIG
Sa ugtP lethal: growth inhibition of ugtP-null S. aureus, primary screen, RN4220 ugtP deletion, OD600 | AID 1259309, 2017 | 0.54% of 330,000 active | growth inhibition, % (concentration not given with the values) | 16 h; in the data active = growth inhibition above about 68%;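 also: plate controls were untreated wells for no effect and antibiotic for full effect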
3CLpro inhibitor: SARS-CoV 3CLpro protease inhibitors, primary screen, biochemical, quenched FRET | Replicase polyprotein 1ab (Severe acute respiratory syndrome coronavirus), P0C6X7 | recombinant SARS-CoV 3CLpro, quenched FRET peptide cleavage | inhibition, % at 6 µM | 0.14% of 290,000 active; in the data active = inhibition above about 12%
CCHF vOTU inh: CCHFV vOTU protease inhibitors, primary screen, biochemical, Pep-AMC substrate, fluorescence; Crimean-Congo hemorrhagic fever virus L polyprotein viral ovarian tumor (vOTU) protease …; inhibition, % at 11.5 µM; 0.55% of 370,000 active; in the data active = inhibition above about 30%; also: 0% = vehicle wells with enzyme and 100% = no enzyme wells
RN4220 kill: growth inhibition of S. aureus RN4220, primary screen, OD600; 16 h; inhibition, % (concentration not given with the values); 0.33% of 330,000 active; AID 1259311, 2017; in the data active = inhibition above about 85%;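 also: plate controls were untreated cells for no effect and reference antibiotic for full effect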
Mtb betalactam: beta-lactam sensitization of Mtb H37Rv, H37Rv. inhibition, % at 25 µM. AID 434955, 2010. 0.27% of 330,000 active. M. tuberculosis H37Rv growth with meropenem, percent inhibition; call rule not given here;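 also: growth measured after seven days incubation then overnight dye step; 0% = bacteria only wells and 100% = bacteria with antibiotic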
* = called active by the depositor.

What do the screens show for `O=C(CN(CCc1ccccc1)S(=O)(=O)c1ccc(Cl)cc1)NN=Cc1ccc2c(c1)OCO2`?
Sa ugtP lethal: -0.9; RN4220 kill: 2.6

How did COC(=O)CN1C(=O)S/C(=C/c2ccc(N3CCCCC3)o2)C1=O do in these assays?
MazF activator: 386.0*; Sa ugtP lethal: -10.8; 3CLpro inhibitor: 4.4; CCHF vOTU inh: 1.0; RN4220 kill: 0.4; Mtb betalactam: 13.3

How did O=[N+]([O-])c1ccc(-c2cn3nc(-c4ccccc4)c(-c4ccccc4)nc3n2)cc1 do in these assays?
MazF activator: 163.6*; Sa ugtP lethal: 3.5; 3CLpro inhibitor: 0.7; CCHF vOTU inh: -1.1; RN4220 kill: 4.4; Mtb betalactam: -6.9

Results for CCOC(=O)C1C2COc3ccc(Br)cc3C2N2C(=O)CN(CC3CCCO3)C(=O)[C@@]12C (some centres not stated) ?
Sa ugtP lethal: 3.9; RN4220 kill: 5.9

Results for CN1CCN(CCCC(=O)c2ccc(C3CCCC3)cc2)CC1 ?
MazF activator: -2.9; Sa ugtP lethal: 85.4*; 3CLpro inhibitor: 4.2; CCHF vOTU inh: -11.0; RN4220 kill: -3.2; Mtb betalactam: 5.3

What do the screens show for `CCCc1c(-c2ccc(O)cc2)nn(-c2ccc(O)cc2)c1-c1ccc(O)cc1`?
MazF activator: 51.4*; Mtb betalactam: 1.4

How did CCOC(=O)C1CCN(c2nc3ccccc3nc2C(C#N)C(=O)OC(C)C)CC1 (configuration not stated) do in these assays?
MazF activator: 351.3*; Sa ugtP lethal: -3.6; 3CLpro inhibitor: 0.1; CCHF vOTU inh: 4.0; RN4220 kill: 1.7; Mtb betalactam: -11.6

How did NC(=O)C1CC2(CC(c3cccc(NC(=O)C4CCC(=O)N4)c3)=NO2)CN1C(=O)c1ccccc1C(=O)c1ccccc1 (configuration not stated) do in these assays?
Sa ugtP lethal: -2.5; RN4220 kill: 4.8

How did O=C(Nc1cc(Cl)cc(Cl)c1)Nc1cnccn1 do in these assays?
MazF activator: -57.0; Sa ugtP lethal: 100.1*; 3CLpro inhibitor: 2.2; CCHF vOTU inh: 10.8; RN4220 kill: 99.6*; Mtb betalactam: 63.5

How did O=C(O)CN1C(=O)/C(=C\c2cc(Br)ccc2OCc2ccccc2Cl)SC1=S do in these assays?
MazF activator: -29.0; Sa ugtP lethal: 60.5; 3CLpro inhibitor: -3.0; CCHF vOTU inh: 24.8; RN4220 kill: 15.5; Mtb betalactam: 0.8

What do the screens show for `O=[N+]([O-])c1ccc(NC(=S)NCCc2ccc(Cl)cc2)cc1`?
MazF activator: 36.8; Sa ugtP lethal: 99.9*; 3CLpro inhibitor: 4.4; CCHF vOTU inh: 13.2; RN4220 kill: 100.6*; Mtb betalactam: 93.2

What do the screens show for `CC(=NNC(=O)c1c(Br)cnn1C)c1ccc(NC(=O)c2ccc(F)cc2)cc1`?
Sa ugtP lethal: 2.7; RN4220 kill: 3.7

How did CC1CCC(C(C)C)C(OC(=O)CSc2nccc(=O)[nH]2)C1 (configuration not stated) do in these assays?
MazF activator: -10.5; Sa ugtP lethal: -12.6; 3CLpro inhibitor: 3.5; CCHF vOTU inh: -4.1; RN4220 kill: 12.0; Mtb betalactam: 9.2

What do the screens show for `CC(=O)N(C)c1ccc(OCC(O)Cn2c(C)nc3ccccc32)cc1` (configuration not stated)?
MazF activator: 3.2; Sa ugtP lethal: -0.4; 3CLpro inhibitor: -1.9; CCHF vOTU inh: -5.7; RN4220 kill: 3.4; Mtb betalactam: -3.4

How did Cc1cc(C)c2nc(NC(=O)c3ccc([N+](=O)[O-])o3)sc2c1 do in these assays?
MazF activator: 10.1; Sa ugtP lethal: 99.3*; 3CLpro inhibitor: 4.7; CCHF vOTU inh: -7.5; RN4220 kill: 7.5; Mtb betalactam: 6.8

How did CCN1C(=O)c2cccc3c(S(=O)(=O)Nc4nc(C)cs4)ccc1c23 do in these assays?
MazF activator: 3.9; Sa ugtP lethal: 95.4*; 3CLpro inhibitor: -2.0; RN4220 kill: 28.0; Mtb betalactam: -11.9

What do the screens show for `O=C(C(Cc1ccccc1)NS(=O)(=O)c1ccc(Cl)cc1)N1CC[C@@]2(O)CCCCC2C1` (some centres not stated)?
Sa ugtP lethal: -6.4; RN4220 kill: 6.3

Results for O=C1NC(=S)S/C1=C\c1cc2ccccc2nc1N1CCCCC1 ?
MazF activator: -10.0; Sa ugtP lethal: 86.4*; 3CLpro inhibitor: -1.1; CCHF vOTU inh: -0.3; RN4220 kill: 84.4*; Mtb betalactam: 2.8

What do the screens show for `c1cc2c3c(cccc3c1)NC1(CCCC1)N2`?
MazF activator: 0.9; Sa ugtP lethal: -5.9; CCHF vOTU inh: 28.4; RN4220 kill: 3.9

Results for COC(=O)c1sccc1NN=C(C)c1ccc(F)c(Cl)c1 ?
Sa ugtP lethal: -11.3; RN4220 kill: 2.1

What do the screens show for `Cc1cccc(-c2nc(=S)c3c(n2Cc2ccco2)CCCC3)c1`?
MazF activator: 1.9; Sa ugtP lethal: 41.9; 3CLpro inhibitor: 5.1; CCHF vOTU inh: 16.4; RN4220 kill: 1.8; Mtb betalactam: 0.5

Results for COC(=O)c1ccc(CC(C(=O)c2ccccc2)N(C)C)cc1 (configuration not stated) ?
MazF activator: 52.8*; Sa ugtP lethal: 12.5; 3CLpro inhibitor: -4.1; CCHF vOTU inh: -7.2; RN4220 kill: 5.5; Mtb betalactam: -0.8

How did O=c1c2ccccc2nc(/C=C/c2ccc([N+](=O)[O-])cc2)n1CCCO do in these assays?
MazF activator: 2.4; Sa ugtP lethal: -16.5; 3CLpro inhibitor: 1.7; CCHF vOTU inh: 0.0; RN4220 kill: 2.7; Mtb betalactam: 7.5

What do the screens show for `COc1cccc(-c2sc3ccc(OC)cc3c2-c2ccc(OC)cc2F)c1`?
MazF activator: -4.4; Sa ugtP lethal: 90.0*; CCHF vOTU inh: 0.8; RN4220 kill: -0.6; Mtb betalactam: 5.8

Results for O=[N+]([O-])c1ccc(O)c(C2=NNC(c3ccccc3F)C2)c1 (configuration not stated) ?
MazF activator: 4.9; Sa ugtP lethal: 93.8*; 3CLpro inhibitor: 2.8; CCHF vOTU inh: -10.9; RN4220 kill: 91.8*; Mtb betalactam: -1.9

What do the screens show for `CN(C)C(=O)C[n+]1ccc(C=NO)cc1`?
Sa ugtP lethal: 4.8; RN4220 kill: 4.5

How did N#Cc1ccc(CN2CCN(C(=O)c3cn(Cc4ccccc4)nc3-c3cccnc3)CC2)cc1 do in these assays?
MazF activator: 6.1; Sa ugtP lethal: 5.7; CCHF vOTU inh: 18.2; RN4220 kill: 5.4; Mtb betalactam: -5.7

What do the screens show for `NS(=O)(=O)c1ccc(CNC(=O)COc2ccc3c4c(c(=O)oc3c2)CCCC4)cc1`?
MazF activator: 164.6*; Sa ugtP lethal: 11.4; 3CLpro inhibitor: -2.9; CCHF vOTU inh: 19.0; RN4220 kill: 4.0; Mtb betalactam: 0.0

Compound activity deposited in PubChem by several laboratories.
